Assay results reported in the supplement of paper PMC8975748.
Counter-ions that a name gives are not always drawn. ± gives the standard deviation of the averaged measurements.

Each compound was assayed on Saccharomyces cerevisiae BY4741 SeMeCo community (assay: mean cell size (pixel area) (pixels); higher = larger cells). Conditions: 10 µM; 24 h; SM minimal medium.
In short: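 A Saccharomyces cerevisiae BY4741 community carrying four plasmids, each with a fluorescent marker and each complementing one auxotrophy, was exposed for 24 h to drug at a final 10 µM in SM medium in acoustically predosed 384-well plates. The overnight preculture (OD600 = 1.0) was diluted to OD600 = 0.3 before 70 µl was added per well. Cells were then fixed with paraformaldehyde, imaged by automated confocal microscopy and analysed in Harmony to derive mean cell pixel area per well, averaged over 3 replicates. Same SeMeCo high-content imaging drug screen: Selleck FDA-approved drugs at 10 µM, 24 h in SM medium, 384-well plates, 3 replicates.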

CNCC[C@H](Oc1cccc2ccccc12)c1cccs1 [Duloxetine] and CN1CCOC(c2ccccc2)c2ccccc2C1 (stereo not given) [Nefopam HCl] are within error of each other in mean cell size: 12.3 ± 0.34 for the first, 12.1 ± 0.25 for the second.

Going from O=C(N[C@H](CO)[C@H](O)c1ccc([N+](=O)[O-])cc1)C(Cl)Cl [Chloramphenicol] to CC1(C)S[C@@H]2[C@H](NC(=O)[C@H](N)c3ccc(O)cc3)C(=O)N2[C@H]1C(=O)O [Amoxicillin trihydrate], the mean cell size falls from 12.5 ± 0.17 to 12.19 ± 0.082.

CC1=C(CC(=O)O)c2cc(F)ccc2/C1=C\c1ccc([S+](C)[O-])cc1 (stereo not given) [Sulindac] and CN(C)CC/C=C1/c2ccccc2Sc2ccc(Cl)cc21 [Chlorprothixene] are within error of each other in mean cell size: 12.4 ± 0.21 for the first, 12.2 ± 0.36 for the second.

Going from NNc1nncc2ccccc12 [Hydralazine HCl] to O=C(Cn1ccnc1[N+](=O)[O-])NCc1ccccc1 [Benznidazole], the mean cell size rises from 11.8 ± 0.14 to 12.49 ± 0.12.

Compared with NCCNc1ccc(NCCN)c2c1C(=O)c1ccncc1C2=O [Pixantrone Maleate], O=C(Nc1ccc(Oc2ccc(Cl)cc2)c(Cl)c1)c1cc(I)cc(I)c1O [Rafoxanide] is higher in mean cell size: 11.8 ± 0.17 for the first, 12.2 ± 0.19 for the second.

CCC1=C(C)CN(C(=O)NCCc2ccc(S(=O)(=O)NC(=O)N[C@H]3CC[C@H](C)CC3)cc2)C1=O [Glimepiride] and C[C@H]1[C@H](NC(=O)/C(=N\OC(C)(C)C(=O)O)c2csc(N)n2)C(=O)N1S(=O)(=O)O [Aztreonam] are the same in mean cell size: 12.5 ± 0.2 for the first, 12.5 ± 0.18 for the second.

CC(=O)OCC(CCn1cnc2cnc(N)nc21)COC(C)=O [Famciclovir] and CCCCOc1cc(C(=O)NCCN(CC)CC)c2ccccc2n1 [Dibucaine HCl] are within error of each other in mean cell size: 12.6 ± 0.22 for the first, 12.3 ± 0.24 for the second.

O=C1CCc2cc(OCCCCc3nnnn3C3CCCCC3)ccc2N1 [Cilostazol] and Cc1nc2n(c(=O)c1CCN1CCC(c3noc4cc(F)ccc34)CC1)CCCC2 [Risperidone] are the same in mean cell size: 12.32 ± 0.082 for the first, 12.3 ± 0.18 for the second.

First: COC(=O)C1=C(C)NC(C)=C(C(=O)OCC(C)C)C1c1ccccc1[N+](=O)[O-] (stereo not given) [Nisoldipine]
Second: COC(=O)C1=C(C)NC(C)=C(C(=O)OC(C)C)C1c1cccc2nonc12 (stereo not given) [Isradipine]
The mean cell size of the first is lower: 12.2 ± 0.14 for the first, 12.49 ± 0.11 for the second.

Compared with C=CC1=C(C(=O)O)N2C(=O)[C@@H](NC(=O)/C(=N\O)c3csc(N)n3)[C@H]2SC1 [Cefdinir], O=C(Cn1cnnn1)N[C@@H]1C(=O)N2C(C(=O)O)=C(CSc3nncs3)CS[C@H]12 [Ceftezole sodium] is lower in mean cell size: 12.48 ± 0.068 for the first, 12.31 ± 0.087 for the second.

Nc1nc2ccc(OC(F)(F)F)cc2s1 [Riluzole] and Cc1c(Nc2ncccc2C(=O)O)cccc1C(F)(F)F [Flunixin Meglumin] are the same in mean cell size: 12.6 ± 0.14 for the first, 12.6 ± 0.17 for the second.

CC1(C)CC[C@]2(C(=O)O)CC[C@]3(C)C(=CC[C@@H]4[C@@]5(C)CC[C@H](O)C(C)(C)[C@@H]5CC[C@]43C)[C@@H]2C1 [Oleanolic Acid] and COc1c(N2CCNC(C)C2)c(F)cc2c(=O)c(C(=O)O)cn(C3CC3)c12 (stereo not given) [Gatifloxacin] are the same in mean cell size: 12.4 ± 0.22 for the first, 12.4 ± 0.17 for the second.

C[C@]1(Cn2ccnn2)[C@H](C(=O)O)N2C(=O)C[C@H]2S1(=O)=O [Tazobactam] and CCn1cc(C(=O)O)c(=O)c2cc(F)c(N3CCNCC3)cc21 [Norfloxacin] are within error of each other in mean cell size: 12.4 ± 0.26 for the first, 12.3 ± 0.21 for the second.

Going from N#Cc1ccc2[nH]cc(CCCCN3CCN(c4ccc5oc(C(N)=O)cc5c4)CC3)c2c1 [Vilazodone HCl] to O=C(CCCN1CC=C(n2c(=O)[nH]c3ccccc32)CC1)c1ccc(F)cc1 [Droperidol], the mean cell size rises from 12.34 ± 0.018 to 12.61 ± 0.072.

Going from CCCNC(C)C(=O)Nc1ccccc1C (stereo not given) [Prilocaine hydrochloride] to CCN(CC)CC#CCOC(=O)C(O)(c1ccccc1)C1CCCCC1 (stereo not given) [Oxybutynin chloride], the mean cell size rises from 12.28 ± 0.063 to 12.57 ± 0.03.

C#C[C@]1(O)CC[C@H]2[C@@H]3CCC4=CC(=O)CC[C@@H]4[C@H]3C(=C)C[C@@]21CC [Etonogestrel] and CCCCC(F)(F)[C@@]1(O)CC[C@H]2[C@@H](CC(=O)[C@@H]2CCCCCCC(=O)O)O1 [Lubiprostone] are within error of each other in mean cell size: 12.4 ± 0.14 for the first, 12.6 ± 0.28 for the second.

COc1ccc([C@@H]2Sc3ccccc3N(CCN(C)C)C(=O)[C@@H]2OC(C)=O)cc1 [Diltiazem HCl] and CN(C)CCCN1c2ccccc2CCc2ccc(Cl)cc21 [Clomipramine HCl] are within error of each other in mean cell size: 12.5 ± 0.27 for the first, 12.55 ± 0.052 for the second.

O=C1CN2Cc3c(ccc(Cl)c3Cl)N=C2N1 [Anagrelide HCl] and O=C1NCC2(CCN(CCc3ccccc3)CC2)O1 [Fenspiride HCl] are within error of each other in mean cell size: 12.3 ± 0.29 for the first, 12.6 ± 0.16 for the second.

First: CCCN[C@H]1CCc2nc(N)sc2C1 [Pramipexole 2HCl Monohydrate]
Second: CCc1cc(C(N)=S)ccn1 [Ethionamide]
The mean cell size of the first is higher: 12.56 ± 0.054 for the first, 12.45 ± 0.074 for the second.

Going from CC(=O)OC(C)C[N+](C)(C)C (stereo not given) [Methacholine chloride] to CN[C@@H]1[C@@H](O[C@H]2O[C@H](CO)[C@@H](N)[C@H](O)[C@H]2O)OC2C[C@@H](N)[C@@H](O[C@H]3[C@H](O)[C@@H](O)[C@H](N)C[C@@H]3N)OC2[C@@H]1O (stereo not given in full) [Apramycin Sulfate], the mean cell size falls from 12.5 ± 0.13 to 12 ± 0.25.
